A selection: hits, their analogues and other compounds. The true share with any hit is near 2.8%.
IP6K1 inh: inhibitors of human IP6K1; Q92551; AID 1645851; activity change, % (series mostly up to about 58 µM); actives 0.81% (n = 140,000); IP6K1 kinase, ADP-Glo luminescence, 2 h; active compounds read low; in the data active = activity change below about -25%; note: % is set by controls: 0 for no effect and ±100 for the full control effect
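ADP-Glo luminescence measures ADP made by human IP6K1 during a 2 h RT reaction with ATP/IP6 (mix at 1.3 mM/130 uM); top library doses 57.5 and 19.1 uM final.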
KDM5B inhibitor: inhibitors of human KDM5B histone demethylase; Q9UGL1; actives 2.6% (n = 220,000); Potency, µM (titrated, usually from 57.7 µM), actives largely listed as inhibitors; KDM5B demethylase, FDH-coupled NADH fluorescence (FDH is formaldehyde dehydrogenase); note: potency is the fitted concentration of half-maximal effect; 0% is about no effect; nearly all actives have a fitted effect of over 70% in size
Target sequence (Q9UGL1 whole entry, looked up): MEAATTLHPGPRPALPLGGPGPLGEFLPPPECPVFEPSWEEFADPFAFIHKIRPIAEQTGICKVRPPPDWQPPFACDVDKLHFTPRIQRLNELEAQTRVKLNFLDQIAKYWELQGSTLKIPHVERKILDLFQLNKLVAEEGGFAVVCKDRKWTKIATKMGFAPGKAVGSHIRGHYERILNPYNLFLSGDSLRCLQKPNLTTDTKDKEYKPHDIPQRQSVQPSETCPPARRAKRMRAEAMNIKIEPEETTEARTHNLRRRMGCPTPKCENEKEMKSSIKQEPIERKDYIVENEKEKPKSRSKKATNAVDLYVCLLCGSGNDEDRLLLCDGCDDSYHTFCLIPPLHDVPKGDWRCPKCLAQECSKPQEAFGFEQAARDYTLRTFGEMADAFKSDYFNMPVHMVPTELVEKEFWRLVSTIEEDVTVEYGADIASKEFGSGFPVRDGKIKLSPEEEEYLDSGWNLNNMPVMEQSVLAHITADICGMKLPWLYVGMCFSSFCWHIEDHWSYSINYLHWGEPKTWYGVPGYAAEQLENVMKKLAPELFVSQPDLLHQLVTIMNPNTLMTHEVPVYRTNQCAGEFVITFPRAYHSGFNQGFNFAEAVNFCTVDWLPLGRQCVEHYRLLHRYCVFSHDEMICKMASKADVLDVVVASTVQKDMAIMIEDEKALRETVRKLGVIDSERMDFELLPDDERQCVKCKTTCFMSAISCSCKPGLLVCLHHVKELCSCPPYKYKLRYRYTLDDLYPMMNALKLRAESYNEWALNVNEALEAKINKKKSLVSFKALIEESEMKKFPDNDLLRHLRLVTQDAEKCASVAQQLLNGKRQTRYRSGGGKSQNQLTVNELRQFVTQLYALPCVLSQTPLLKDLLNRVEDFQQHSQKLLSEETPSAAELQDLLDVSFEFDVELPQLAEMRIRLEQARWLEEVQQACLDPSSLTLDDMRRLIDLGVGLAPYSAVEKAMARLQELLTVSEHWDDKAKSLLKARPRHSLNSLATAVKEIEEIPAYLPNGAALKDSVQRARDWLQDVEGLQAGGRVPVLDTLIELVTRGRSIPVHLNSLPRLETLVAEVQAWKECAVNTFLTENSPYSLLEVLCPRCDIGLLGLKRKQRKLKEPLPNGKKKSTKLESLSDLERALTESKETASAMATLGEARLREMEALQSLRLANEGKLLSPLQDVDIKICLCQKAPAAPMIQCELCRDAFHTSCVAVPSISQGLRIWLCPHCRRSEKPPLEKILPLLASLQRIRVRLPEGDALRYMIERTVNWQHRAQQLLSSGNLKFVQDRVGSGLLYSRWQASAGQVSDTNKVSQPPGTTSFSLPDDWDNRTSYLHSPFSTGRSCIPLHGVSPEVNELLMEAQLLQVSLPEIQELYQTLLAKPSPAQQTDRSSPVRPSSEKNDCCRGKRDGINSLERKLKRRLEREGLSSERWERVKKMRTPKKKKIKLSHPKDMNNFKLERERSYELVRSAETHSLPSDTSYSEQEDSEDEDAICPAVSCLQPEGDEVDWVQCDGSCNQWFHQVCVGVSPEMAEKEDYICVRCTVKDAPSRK
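Measured: NADH fluorescence change, 30 min, RT. System: KDM5BΔAP 200 nM final, H3K4me3 peptide, α-KG, Fe(II), ascorbate, NAD⁺ plus FDH, pH 7.5 HEPES. Compounds: titrated, 10 min pre-incubation with enzyme.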
IP6K1 conf: confirmation of human IP6K1 inhibitors. recombinant IP6K1 kinase, ADP-Glo luminescence, 2 h. actives 13% (n = 1,200). Potency, µM (doses to about 49 µM), without a hit: at the highest dose activity change, negative = inhibition, actives largely listed as inhibitors. shares compounds with IP6K1 inh. AID 1645852; note: potency is the fitted concentration of half-maximal effect; % is set by controls: 0 for no effect and ±100 for the full control effect; nearly all actives have a fitted effect of over 65% in size
Starred values were filed as active, the others as inactive; i = inactive; ? = inconclusive; . = no result shown; ! = not confirmed by another sample; [ ] = dose if it differs, or a comment. Unless noted, calls come from the whole dose curve; as a rule, active = well fitted inhibition curve with a large enough effect; inconclusive = small, poorly fitted or top-dose-only effect; inactive = no such curve, though single readings can be large or run the other way.

SMILES	IP6K1 inh	KDM5B inhibitor	IP6K1 conf
COc1ccc(Cl)cc1-c1ccc2c(c1)C(=O)N1CCN(C(=O)c3cccs3)C[C@@H]1C(=O)N2	21	28µM*	.
Cc1cc(NC(=O)c2cccc(NC(=O)/C=C/CN(C)C)c2)ccc1Nc1nccc(-c2cccnc2)n1	-34*	.	?
OCCn1cc(-c2cnc3nnn(Cc4ccc5ncccc5c4)c3n2)cn1	-12	.	-12%
COc1cc(F)c(F)c(Nc2ccc(I)cc2F)c1NS(=O)(=O)C1(C[C@H](O)CO)CC1	-6	.	-15%
CCCCCn1c(SCC(=O)Nc2ccccc2)nc2c1c(=O)[nH]c(=O)n2C	.	i	.
COc1ccc(C(=O)N2CCC(N3C(=O)c4c(c(C)nn4-c4ccccc4)C3C(C)C)C2)cc1 (stereo not drawn)	14	.	.
Cn1cc(-c2cnc3[nH]cc(CC(=O)Nc4ccccc4Cl)c3c2)cn1	-26*	32µM*	?
CC(=O)N(Cc1cccnc1)c1nc2ccc(F)cc2s1	-2	i	.
c1ccc(Oc2nccn3c(-c4ccc(CNCc5ccn[nH]5)cc4)cnc23)cc1	-7	?	.
O=C1CCN(CC(O)Cc2ccccc2)c2ccccc2CCN1C/C=C/c1ccccc1 (stereo not drawn)	5	.	.
Cc1ccc(O)c(C(=O)OCC(=O)Nc2ccccc2N2CCCC2=O)c1	.	i	.
Cc1cccc(NCC(=O)NC(=O)NCc2ccccc2)c1C(N)=O	.	i	.
CC(CNC(=O)CSc1ccc2ccccc2n1)c1ccccc1 (stereo not drawn)	.	i	.
CCc1nc2nc(C)cc(Nc3cccc(C)c3C)n2n1	-33*	i	?
Cc1cc(Nc2nc(-c3ccccc3)nc3ccccc23)n[nH]1	-26*	.	?
CNC(=O)c1cc(-c2ccc(C)cc2)cc2c1OCCN2Cc1cccnc1	-29*	?	?
Cc1cccc(Oc2nc3c(c(=O)n(C)c(=O)n3C)n2C)c1	-27*	i[11.5 µM]	-18%
NC(=O)c1ccc(Nc2cnc3ccc(-c4ccccc4)nn23)cc1	-29*	i	-22%
CC(C)C(=O)Nc1ccc2[nH]cc(C(C(=O)O)N3CCN(c4ccccc4)CC3)c2c1 (stereo not drawn)	.	i	.
Cc1nc(-c2ccccc2)n(Cc2nc(-c3ccc(OC(C)C)cc3)oc2C)c(=O)c1CCO	-2	?	.
Cc1ccccc1N1CCN(C2CCCN(C/C=C/c3ccc(F)cc3)C2)CC1 (stereo not drawn)	-27*	i	21%
NC(=O)CN1c2ccc(F)cc2-c2ccccc2S1(=O)=O	.	i	.
Cc1cc(Nc2nc(NC(C)c3ncc(F)cn3)ncc2Cl)n[nH]1 (stereo not drawn)	-1	.	-11%
Cc1ccccc1-c1onc(C)c1C(=O)NCc1cc(F)cc(F)c1	2	i	.
COc1cc(OC)cc(C(=O)N2CCC(c3nc(C4CCOC4)no3)CC2)c1 (stereo not drawn)	19	i	.
SMILES	IP6K1 inh	KDM5B inhibitor	IP6K1 conf
CN1CCN(c2cc(=O)c3ccnc(-c4ccccc4Oc4ccccc4)c3o2)CC1	-5	?	.
Cc1ccc(-c2ncc3c(n2)OCCN(c2ccccc2)C3=O)cc1F	2	i	.
CCCCN1CCN(C(=O)c2cc(-c3ccncc3)nc3ccccc23)CC1	.	i	.
CC1(C)Cc2cccc(OCc3ccc(C(=O)NC4CCCC4)cc3)c2O1	.	i	.
O=C(Nc1ccc(Br)cc1)c1cc(S(=O)(=O)NC2CCCC2)ccc1F	-35*	i	-11%
CCOC(=O)[C@H]1C[C@]2(CCCCN(CCOC)C2=O)N(C(C)=O)[C@H]1c1ccco1	-4	.	.
COc1ccc(CCNC(=O)C(CCS(C)(=O)=O)N2Cc3ccccc3C2=O)c(OC)c1OC (stereo not drawn)	.	i	.
CCc1ccc(NC(=O)CN(c2ccc(OC)cc2)S(=O)(=O)c2c(C)[nH]c(=O)[nH]c2=O)cc1	-31*	i[11.5 µM]	-3%
Cc1ccccc1CNC(=O)c1sc2ncnc(N(C)C3CCCCC3)c2c1C	-28*	?	-17%
O=C1NC(=O)/C(=C/c2ccc3c(c2)OC(F)(F)O3)S1	-37*	.	?
O=C1N(c2ccccc2)c2ccccc2C12CCN(CC1CC1)C2 (stereo not drawn)	-12	i	.
CC(C)(C)c1ccc(-c2cc(C[C@H]3CNCC[C@H]3CC(=O)N3CCN(c4ccccn4)CC3)no2)cc1	7	i	.
O=C(Nc1ccc(Cl)cc1)N1CCN(c2ccc3nnc(-c4ccccc4)n3n2)CC1	-30*!	?	?
NC(=O)C1CCN(c2cc(-c3noc([C@@H]4CCCN4Cc4ccccc4F)n3)ccn2)CC1	9	?	.
CCN1CCCC1CNC(=O)c1cc(=O)[nH]c2ccccc12 (stereo not drawn)	.	i	.
COc1ccc2[nH]c3c(c2c1)CCNC31CCN(C(=O)c2cnccn2)CC1	-2	i	.
O=C(NC1CCCC1)C1CCN(Cc2ccccc2-c2cccnc2)CC1	7	.	.
COc1ccccc1C(=O)NC1CCCN(Cc2cccc(-c3ccc(C)c(Cl)c3)c2)C1 (stereo not drawn)	-7	.	.
O=C(CCc1ccccc1)NCC(=O)N1CCN(c2ccccn2)CC1	19	?	.
O=C(NCCc1cccnc1)c1ccc(Cl)cc1Cl	.	i	.
CNC(=O)CCn1ncc2cc(OCc3ccccc3-c3cccc(O)c3)ccc21	5	i	.
O=C(Cc1c[nH]c2ccccc12)N1CCCN(c2cc(-c3ccc(Br)cc3)[nH]n2)CC1	-6	?	.
O=C(NCc1cnn(-c2ccccc2)c1)C1CCN(S(=O)(=O)c2cccc(C(F)(F)F)c2)CC1	.	i	.
CCOc1ccc(-c2cc3c(=O)n(CCNC(=O)c4ccccc4)ccn3n2)cc1	-2	i	.
COc1cc(OC)c(NC(=O)C2=C(C)C(=O)OC23CCN(C(C)=O)CC3)cc1Cl	-4	i	.
SMILES	IP6K1 inh	KDM5B inhibitor	IP6K1 conf
Cc1cc(C)cc(C2(CNC(=O)C3CC4(CCNCC4)CN3)CCCC2)c1 (stereo not drawn)	5	i	.
Cc1ccc(CNC(=O)c2ccc(NC(=O)Cn3c(C)cc(C)c(C#N)c3=O)cc2)o1	.	i	.
CCCCN1CCN(c2nc3c(c(=O)[nH]c(=O)n3C)n2Cc2ccccc2)CC1	.	i	.
COc1ccc(C(=O)N2CC(N3C(=O)c4c(c(C)nn4-c4ccccc4)C3C)C2)cc1 (stereo not drawn)	5	.	.
CN1CCN(Cc2ccc(-c3cnc4[nH]cc(-c5ccc6[nH]ccc6c5)c4c3)cc2)CC1	-47*	.	9.2µM*
Cc1cccc(C)c1-c1nnc2ccc(C(=O)NC3CC3)cn12	0	i	.
CCC(=O)NCc1cc2c(nc1OC)CN(C1CCCC1)C2=O	-33*	?	-10%
COc1ccc(OC(=O)c2nc(SCc3ccccc3F)ncc2Cl)cc1	-34*	?	8%
COc1ccc(-c2cc3c(=O)n(CCNC(=O)Cc4cccs4)ccn3n2)cc1	4	?	.
COc1ccc(NC(=O)Cc2csc(COc3cccc(C)c3)n2)cc1OC	-27*	?	34%
CN1CCC2(C1)CN(Cc1ccccc1)c1ccc(C(=O)N3CCOCC3)cc12 (stereo not drawn)	6	?	.
O=C(c1cc(C2CC2)nc2onc(C3CCNCC3)c12)N1CCC(F)CC1	-3	i	.
O=C(Nc1nnc(N2CCCC2)s1)Nc1cc(F)ccc1F	-12	i	.
CCOc1nccn2c(-c3ccc(CNc4ccc(OC)nc4)cc3)cnc12	-36*	?	?
CC(=O)Oc1cccc(O)c1	35	.	.
Cn1nc(-c2ccccc2F)c2cc(C(=O)NCc3ccc(Cl)cc3)sc21	-39*	?	?
CCOC(=O)c1cnc2ccc(Cl)cc2c1Nc1cc(OC)ccc1OC	.	i	.
COC(=O)C[N+]1(CC=C(C)C)CCCCC1	.	i	.

Source: PubChem BioAssay (National Center for Advancing Translational Sciences (NCATS))
